# In PMC7862700, “An all-to-all approach to the identification of sequence-specific readers for epigenetic DNA modifications on cytosine”:
# Key:
# Experiment in all cases: DAPPL (digital affinity profiling via proximity ligation, sequencing); 10 mM Tris-HCl pH 7.5, 50 mM NaCl, 1 mM DTT, 4% glycerol, room temperature, 30 min; GST-TFs on glutathione beads, 16-mer random dsDNA library, 0.1% formaldehyde crosslink after washing; high values mean tight binding
# FEV = biological target: T1, FEV (Homo sapiens, UniProt Q99581 1-238); details: protein: recombinant; tags: N-terminal GST; dsDNA, one strand shown
# T1 sequence: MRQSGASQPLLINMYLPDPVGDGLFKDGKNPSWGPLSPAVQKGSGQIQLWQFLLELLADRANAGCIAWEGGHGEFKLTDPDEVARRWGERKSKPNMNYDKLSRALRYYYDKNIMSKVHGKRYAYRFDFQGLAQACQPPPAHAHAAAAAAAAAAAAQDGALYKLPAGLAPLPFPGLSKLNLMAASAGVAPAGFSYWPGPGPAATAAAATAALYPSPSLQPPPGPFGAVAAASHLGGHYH
# Summary of the method: (§1)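 Each value of binding signal is a hexamer's read frequency for a factor divided by the same hexamer's frequency in the tag-only sample. Barcoded, bead-captured GST fusions of human transcription factors made in yeast were pooled with that sample and incubated with 200 nmole of a random double-stranded 16-mer DNA library in Tris/NaCl/DTT/glycerol buffer at room temperature for 30 min. Washing, 0.1% formaldehyde crosslinking, proximity ligation, PCR and Illumina NextSeq500 sequencing followed.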
# ETV5 = ETV5 (Homo sapiens, UniProt P41161 1-510); details: protein: recombinant; tags: N-terminal GST; dsDNA, one strand shown
# Sequence of ETV5 (P41161 whole entry): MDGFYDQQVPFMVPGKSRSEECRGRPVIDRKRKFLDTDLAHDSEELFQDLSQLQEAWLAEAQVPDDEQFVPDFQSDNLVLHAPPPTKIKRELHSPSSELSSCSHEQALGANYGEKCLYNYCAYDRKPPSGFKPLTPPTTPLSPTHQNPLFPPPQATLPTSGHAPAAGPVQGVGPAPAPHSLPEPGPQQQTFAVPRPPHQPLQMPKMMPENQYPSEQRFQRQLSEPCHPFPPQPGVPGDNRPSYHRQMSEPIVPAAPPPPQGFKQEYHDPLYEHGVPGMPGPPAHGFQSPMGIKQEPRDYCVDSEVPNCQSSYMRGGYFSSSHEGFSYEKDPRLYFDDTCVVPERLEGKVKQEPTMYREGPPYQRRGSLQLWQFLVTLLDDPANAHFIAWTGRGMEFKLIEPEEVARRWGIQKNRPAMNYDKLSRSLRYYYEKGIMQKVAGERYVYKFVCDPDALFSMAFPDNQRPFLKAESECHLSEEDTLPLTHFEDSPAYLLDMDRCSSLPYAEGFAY
# Summary of the method: as §1
# HSF1 = HSF1 (Homo sapiens, UniProt Q00613 1-529); details: protein: recombinant; tags: N-terminal GST; chain copies: 3; dsDNA, one strand shown
# Sequence of HSF1 (Q00613 whole entry): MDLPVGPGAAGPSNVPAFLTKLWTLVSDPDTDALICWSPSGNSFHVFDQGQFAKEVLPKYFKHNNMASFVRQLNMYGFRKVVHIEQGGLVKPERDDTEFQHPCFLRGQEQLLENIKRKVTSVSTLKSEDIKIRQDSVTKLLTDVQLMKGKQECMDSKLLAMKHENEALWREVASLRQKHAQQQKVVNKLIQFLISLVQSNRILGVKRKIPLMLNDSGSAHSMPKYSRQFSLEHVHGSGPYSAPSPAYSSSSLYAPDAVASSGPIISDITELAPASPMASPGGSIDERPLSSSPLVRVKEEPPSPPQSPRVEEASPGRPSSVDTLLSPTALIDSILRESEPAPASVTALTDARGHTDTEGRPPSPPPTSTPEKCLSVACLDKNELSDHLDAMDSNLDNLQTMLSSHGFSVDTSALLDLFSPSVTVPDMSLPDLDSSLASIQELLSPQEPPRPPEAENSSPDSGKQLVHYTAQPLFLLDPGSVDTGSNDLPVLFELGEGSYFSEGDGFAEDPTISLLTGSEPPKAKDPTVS
# Summary of the method: as §1
# SPIC = biological target: T2, SPIC (Homo sapiens, UniProt Q8N5J4 1-248); details: protein: recombinant; tags: N-terminal GST; dsDNA, one strand shown
# T2 sequence: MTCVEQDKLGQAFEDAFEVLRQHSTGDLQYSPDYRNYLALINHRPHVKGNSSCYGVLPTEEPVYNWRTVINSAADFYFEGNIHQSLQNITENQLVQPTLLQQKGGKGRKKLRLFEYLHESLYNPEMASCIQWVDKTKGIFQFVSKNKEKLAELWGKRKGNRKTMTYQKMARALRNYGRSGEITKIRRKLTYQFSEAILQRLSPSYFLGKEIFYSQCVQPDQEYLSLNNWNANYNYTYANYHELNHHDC
# Summary of the method: as §1
# ELF4 = ELF4 (Homo sapiens, UniProt Q99607 1-663); details: protein: recombinant; tags: N-terminal GST; dsDNA, one strand shown
# Sequence of ELF4 (Q99607 whole entry): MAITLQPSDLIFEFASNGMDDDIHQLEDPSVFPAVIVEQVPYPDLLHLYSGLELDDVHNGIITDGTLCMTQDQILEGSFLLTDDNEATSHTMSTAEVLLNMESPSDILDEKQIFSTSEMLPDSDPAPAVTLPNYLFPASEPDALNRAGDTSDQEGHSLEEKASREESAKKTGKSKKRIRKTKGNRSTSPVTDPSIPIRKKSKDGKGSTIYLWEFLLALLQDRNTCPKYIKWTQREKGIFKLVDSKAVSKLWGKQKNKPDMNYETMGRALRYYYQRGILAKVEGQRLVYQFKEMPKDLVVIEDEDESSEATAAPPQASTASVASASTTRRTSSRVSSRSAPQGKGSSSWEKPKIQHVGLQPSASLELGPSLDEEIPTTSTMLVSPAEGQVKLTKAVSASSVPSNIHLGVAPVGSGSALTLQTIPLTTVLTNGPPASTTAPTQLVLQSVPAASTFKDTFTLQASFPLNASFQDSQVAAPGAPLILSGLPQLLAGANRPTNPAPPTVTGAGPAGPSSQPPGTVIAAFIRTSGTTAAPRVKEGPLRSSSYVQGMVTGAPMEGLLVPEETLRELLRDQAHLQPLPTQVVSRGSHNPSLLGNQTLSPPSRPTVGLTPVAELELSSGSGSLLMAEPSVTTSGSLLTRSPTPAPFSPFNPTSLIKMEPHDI
# Summary of the method: as §1
# ELK4 = biological target: T3, ELK4 (Homo sapiens, UniProt P28324-2 1-405); details: protein: recombinant; tags: N-terminal GST; dsDNA, one strand shown
# T3 sequence: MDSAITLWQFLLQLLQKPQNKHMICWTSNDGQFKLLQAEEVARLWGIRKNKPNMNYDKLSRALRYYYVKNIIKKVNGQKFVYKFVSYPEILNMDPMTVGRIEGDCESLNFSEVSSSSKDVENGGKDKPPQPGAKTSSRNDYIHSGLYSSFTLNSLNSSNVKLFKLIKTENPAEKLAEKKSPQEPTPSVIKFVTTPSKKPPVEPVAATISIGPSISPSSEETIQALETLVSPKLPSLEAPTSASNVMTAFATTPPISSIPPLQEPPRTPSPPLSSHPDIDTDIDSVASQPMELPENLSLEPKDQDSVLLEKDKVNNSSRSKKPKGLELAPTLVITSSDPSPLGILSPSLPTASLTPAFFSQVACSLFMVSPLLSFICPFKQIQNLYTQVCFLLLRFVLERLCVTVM
# Summary of the method: as §1
# ETV2 = biological target: T4, ETV2 (Homo sapiens, UniProt O00321 1-342); details: protein: recombinant; tags: N-terminal GST; dsDNA, one strand shown
# T4 sequence: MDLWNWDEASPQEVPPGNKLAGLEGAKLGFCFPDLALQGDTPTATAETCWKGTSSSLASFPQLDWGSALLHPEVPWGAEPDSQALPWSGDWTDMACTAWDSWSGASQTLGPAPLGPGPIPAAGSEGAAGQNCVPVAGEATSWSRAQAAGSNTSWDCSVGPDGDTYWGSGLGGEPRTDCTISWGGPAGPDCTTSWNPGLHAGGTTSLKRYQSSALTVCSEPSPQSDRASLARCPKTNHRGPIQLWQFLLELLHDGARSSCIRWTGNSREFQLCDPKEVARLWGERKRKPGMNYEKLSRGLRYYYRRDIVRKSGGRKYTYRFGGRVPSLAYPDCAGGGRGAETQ
# Summary of the method: as §1
# ELF3 = biological target: T5, ELF3 (Homo sapiens, UniProt P78545 1-371); details: protein: recombinant; tags: N-terminal GST; dsDNA, one strand shown
# T5 sequence: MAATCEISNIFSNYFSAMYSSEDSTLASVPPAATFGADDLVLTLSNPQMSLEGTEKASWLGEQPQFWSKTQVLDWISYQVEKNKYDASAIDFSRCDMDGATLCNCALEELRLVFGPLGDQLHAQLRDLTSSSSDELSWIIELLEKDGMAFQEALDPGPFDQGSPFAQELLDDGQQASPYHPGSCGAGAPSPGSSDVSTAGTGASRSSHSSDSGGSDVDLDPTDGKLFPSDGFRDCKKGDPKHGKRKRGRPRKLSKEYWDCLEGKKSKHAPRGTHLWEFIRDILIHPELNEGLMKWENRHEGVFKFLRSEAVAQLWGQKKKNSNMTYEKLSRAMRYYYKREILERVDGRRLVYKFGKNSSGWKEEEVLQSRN
# Summary of the method: as §1
# CRX = CRX (Homo sapiens, UniProt O43186 1-299); details: protein: recombinant; tags: N-terminal GST; dsDNA, one strand shown
# Sequence of CRX (O43186 whole entry): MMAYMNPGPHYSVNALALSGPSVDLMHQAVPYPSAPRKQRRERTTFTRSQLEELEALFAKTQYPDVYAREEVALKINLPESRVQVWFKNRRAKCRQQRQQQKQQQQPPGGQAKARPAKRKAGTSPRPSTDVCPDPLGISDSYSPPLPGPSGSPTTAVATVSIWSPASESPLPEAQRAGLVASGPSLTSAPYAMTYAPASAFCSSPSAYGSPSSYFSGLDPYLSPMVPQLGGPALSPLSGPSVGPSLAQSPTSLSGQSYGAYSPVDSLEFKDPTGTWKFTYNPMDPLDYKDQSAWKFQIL
# Summary of the method: as §1
# ETV1 = ETV1 (Homo sapiens, UniProt P50549 1-477); details: protein: recombinant; tags: N-terminal GST; dsDNA, one strand shown
# Sequence of ETV1 (P50549 whole entry): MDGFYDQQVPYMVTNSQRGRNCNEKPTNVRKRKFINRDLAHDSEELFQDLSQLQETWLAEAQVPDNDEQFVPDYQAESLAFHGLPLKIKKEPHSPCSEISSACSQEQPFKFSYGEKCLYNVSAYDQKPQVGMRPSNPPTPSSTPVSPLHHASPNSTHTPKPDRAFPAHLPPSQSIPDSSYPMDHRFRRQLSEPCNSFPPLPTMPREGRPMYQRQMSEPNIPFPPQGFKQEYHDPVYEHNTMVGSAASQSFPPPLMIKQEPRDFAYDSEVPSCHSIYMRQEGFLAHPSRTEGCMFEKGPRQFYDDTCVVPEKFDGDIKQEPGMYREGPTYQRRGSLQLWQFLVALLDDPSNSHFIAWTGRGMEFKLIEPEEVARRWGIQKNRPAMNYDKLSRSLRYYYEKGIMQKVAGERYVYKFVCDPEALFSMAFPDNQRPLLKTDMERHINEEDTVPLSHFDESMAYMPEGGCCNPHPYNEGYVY
# Summary of the method: as §1
# ERF = biological target: T6, ERF (Homo sapiens, UniProt P50548 1-548); details: protein: recombinant; tags: N-terminal GST; dsDNA, one strand shown
# T6 sequence: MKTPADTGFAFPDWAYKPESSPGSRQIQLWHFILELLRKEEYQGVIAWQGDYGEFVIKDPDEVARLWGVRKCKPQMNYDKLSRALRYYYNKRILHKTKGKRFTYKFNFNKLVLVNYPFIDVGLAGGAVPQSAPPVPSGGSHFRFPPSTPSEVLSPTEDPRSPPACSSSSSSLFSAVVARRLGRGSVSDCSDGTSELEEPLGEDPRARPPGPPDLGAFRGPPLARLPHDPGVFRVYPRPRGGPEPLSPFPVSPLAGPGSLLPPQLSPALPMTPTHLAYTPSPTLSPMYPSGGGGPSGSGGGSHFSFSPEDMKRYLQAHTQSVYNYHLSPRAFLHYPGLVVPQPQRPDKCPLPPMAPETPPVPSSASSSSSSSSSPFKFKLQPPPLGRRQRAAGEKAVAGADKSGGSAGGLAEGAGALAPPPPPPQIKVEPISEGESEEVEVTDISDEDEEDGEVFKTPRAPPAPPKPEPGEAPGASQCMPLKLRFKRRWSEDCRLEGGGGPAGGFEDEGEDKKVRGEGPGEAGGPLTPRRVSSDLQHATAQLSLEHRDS
# Summary of the method: as §1
# ETV3L = biological target: T7, ETV3L (Homo sapiens, UniProt Q6ZN32 1-361); details: protein: recombinant; tags: N-terminal GST; dsDNA, one strand shown
# T7 sequence: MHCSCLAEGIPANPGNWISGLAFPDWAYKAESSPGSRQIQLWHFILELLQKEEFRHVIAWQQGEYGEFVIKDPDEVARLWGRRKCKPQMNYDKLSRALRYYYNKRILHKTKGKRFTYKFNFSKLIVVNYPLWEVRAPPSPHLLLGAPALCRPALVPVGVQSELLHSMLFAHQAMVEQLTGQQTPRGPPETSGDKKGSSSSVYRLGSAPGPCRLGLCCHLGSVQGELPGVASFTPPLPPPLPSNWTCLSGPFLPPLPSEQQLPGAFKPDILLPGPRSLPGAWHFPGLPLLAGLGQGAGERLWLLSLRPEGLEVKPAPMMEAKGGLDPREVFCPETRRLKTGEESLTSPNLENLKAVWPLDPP
# Summary of the method: as §1
# ETS2 = biological target: T8, ETS2 (Homo sapiens, UniProt P15036 1-469); details: protein: recombinant; tags: N-terminal GST; dsDNA, one strand shown
# T8 sequence: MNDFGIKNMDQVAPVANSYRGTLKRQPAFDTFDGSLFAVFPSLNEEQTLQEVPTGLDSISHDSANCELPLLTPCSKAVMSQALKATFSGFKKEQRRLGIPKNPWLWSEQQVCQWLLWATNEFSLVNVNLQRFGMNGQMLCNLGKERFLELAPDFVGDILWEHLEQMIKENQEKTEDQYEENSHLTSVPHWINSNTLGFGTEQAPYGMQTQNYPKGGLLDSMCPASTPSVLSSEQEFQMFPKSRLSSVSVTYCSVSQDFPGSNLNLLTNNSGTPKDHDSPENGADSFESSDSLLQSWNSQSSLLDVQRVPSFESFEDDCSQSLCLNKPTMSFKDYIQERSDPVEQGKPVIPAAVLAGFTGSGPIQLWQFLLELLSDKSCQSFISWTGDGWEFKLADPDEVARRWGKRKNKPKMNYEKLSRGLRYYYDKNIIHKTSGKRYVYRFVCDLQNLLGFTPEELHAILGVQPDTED
# Summary of the method: as §1
# SPDEF = biological target: T9, SPDEF (Homo sapiens, UniProt O95238 1-335); details: protein: recombinant; tags: N-terminal GST; dsDNA, one strand shown
# T9 sequence: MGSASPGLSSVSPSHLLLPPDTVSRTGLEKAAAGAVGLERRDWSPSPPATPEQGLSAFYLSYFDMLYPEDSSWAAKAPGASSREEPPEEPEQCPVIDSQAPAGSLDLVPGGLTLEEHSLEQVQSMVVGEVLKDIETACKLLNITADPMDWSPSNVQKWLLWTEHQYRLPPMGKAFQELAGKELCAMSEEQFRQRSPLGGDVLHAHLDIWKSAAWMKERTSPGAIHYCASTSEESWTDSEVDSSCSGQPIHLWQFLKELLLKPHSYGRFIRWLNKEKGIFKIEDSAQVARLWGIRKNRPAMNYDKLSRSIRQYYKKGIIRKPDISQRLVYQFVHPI
# Summary of the method: as §1
# ETV7 = biological target: T10, ETV7 (Homo sapiens, UniProt Q9Y603 1-341); details: protein: recombinant; tags: N-terminal GST; dsDNA, one strand shown
# T10 sequence: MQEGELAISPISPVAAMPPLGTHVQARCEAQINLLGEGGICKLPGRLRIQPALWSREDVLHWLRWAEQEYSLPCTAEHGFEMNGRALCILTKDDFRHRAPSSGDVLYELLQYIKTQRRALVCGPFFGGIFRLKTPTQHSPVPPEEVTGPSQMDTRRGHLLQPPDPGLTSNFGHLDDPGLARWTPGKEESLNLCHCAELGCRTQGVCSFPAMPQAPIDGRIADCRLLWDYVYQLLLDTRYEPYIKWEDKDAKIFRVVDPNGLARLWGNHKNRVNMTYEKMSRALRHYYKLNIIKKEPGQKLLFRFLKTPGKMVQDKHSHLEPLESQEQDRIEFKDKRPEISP
# Summary of the method: as §1
# ELF5 = biological target: T11, ELF5 (Homo sapiens, UniProt Q9UKW6-2 1-255); details: protein: recombinant; tags: N-terminal GST; dsDNA, one strand shown
# T11 sequence: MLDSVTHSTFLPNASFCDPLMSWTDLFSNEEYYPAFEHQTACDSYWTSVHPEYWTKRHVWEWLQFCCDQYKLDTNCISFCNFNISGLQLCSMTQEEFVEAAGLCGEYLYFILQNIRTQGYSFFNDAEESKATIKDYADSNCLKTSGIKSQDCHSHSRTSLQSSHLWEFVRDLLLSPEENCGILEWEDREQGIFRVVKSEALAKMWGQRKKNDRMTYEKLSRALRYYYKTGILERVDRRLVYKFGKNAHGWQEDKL
# Summary of the method: as §1
# ETV3 = biological target: T12, ETV3 (Homo sapiens, UniProt P41162-2 1-143); details: protein: recombinant; tags: N-terminal GST; dsDNA, one strand shown
# T12 sequence: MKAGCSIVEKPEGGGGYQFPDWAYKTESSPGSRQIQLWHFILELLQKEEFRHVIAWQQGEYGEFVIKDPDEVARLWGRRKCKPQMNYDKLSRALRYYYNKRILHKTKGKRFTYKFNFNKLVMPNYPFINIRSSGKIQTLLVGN
# Summary of the method: as §1
# ETV6 = ETV6 (Homo sapiens, UniProt P41212 1-452); details: protein: recombinant; tags: N-terminal GST; dsDNA, one strand shown
# Sequence of ETV6 (P41212 whole entry): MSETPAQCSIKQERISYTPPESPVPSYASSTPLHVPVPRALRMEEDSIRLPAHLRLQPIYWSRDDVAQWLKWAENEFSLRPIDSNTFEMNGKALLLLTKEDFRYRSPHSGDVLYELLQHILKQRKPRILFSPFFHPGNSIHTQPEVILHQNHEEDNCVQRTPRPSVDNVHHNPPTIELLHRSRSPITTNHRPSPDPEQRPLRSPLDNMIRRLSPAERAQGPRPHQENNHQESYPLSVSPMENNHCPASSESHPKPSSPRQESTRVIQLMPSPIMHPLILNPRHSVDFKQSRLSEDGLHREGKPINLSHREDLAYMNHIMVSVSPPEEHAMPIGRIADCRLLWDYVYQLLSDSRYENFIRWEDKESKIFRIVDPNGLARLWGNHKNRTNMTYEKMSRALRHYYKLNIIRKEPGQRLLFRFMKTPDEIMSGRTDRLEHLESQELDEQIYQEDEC
# Summary of the method: as §1
sequence,measurement,setting,value
TAACCT,binding signal,FEV,"1.3 fold enrichment (6-mer frequency, TF over GST control)"
same,binding signal,ETV5,"1.29 fold enrichment (6-mer frequency, TF over GST control)"
same,binding signal,HSF1,"1.44 fold enrichment (6-mer frequency, TF over GST control)"
same,binding signal,SPIC,"1.17 fold enrichment (6-mer frequency, TF over GST control)"
same,binding signal,ELF4,"1.33 fold enrichment (6-mer frequency, TF over GST control)"
same,binding signal,ELK4,"1.46 fold enrichment (6-mer frequency, TF over GST control)"
same,binding signal,ETV2,"1.13 fold enrichment (6-mer frequency, TF over GST control)"
same,binding signal,ELF3,"1.29 fold enrichment (6-mer frequency, TF over GST control)"
same,binding signal,CRX,"1.67 fold enrichment (6-mer frequency, TF over GST control)"
same,binding signal,ETV1,"1.31 fold enrichment (6-mer frequency, TF over GST control)"
same,binding signal,ERF,"1.35 fold enrichment (6-mer frequency, TF over GST control)"
same,binding signal,ETV3L,"1.28 fold enrichment (6-mer frequency, TF over GST control)"
same,binding signal,ETS2,"1.31 fold enrichment (6-mer frequency, TF over GST control)"
same,binding signal,SPDEF,"1.23 fold enrichment (6-mer frequency, TF over GST control)"
same,binding signal,ETV7,"1.26 fold enrichment (6-mer frequency, TF over GST control)"
same,binding signal,ELF5,"1.29 fold enrichment (6-mer frequency, TF over GST control)"
same,binding signal,ETV3,"1.31 fold enrichment (6-mer frequency, TF over GST control)"
same,binding signal,ETV6,"1.23 fold enrichment (6-mer frequency, TF over GST control)"
